# This is one part of a sample in which hits are shown more often than they occur.
# Pf Dd2 growth: inhibitors of Plasmodium falciparum Dd2 growth; P. falciparum Dd2 growth, SYBR Green, 72 h; Potency, µM (titrated, usually from 28.9 µM), for inactives: at the highest dose activity, negative = inhibition, actives largely listed as inhibitors; hit rate 4.3% among 120,000; active = well fitted inhibition curve with a large enough effect;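 also: plate controls were DMSO vehicle for no effect and reference drug for full effect; nearly all actives have a fitted effect of over 65% in size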
#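 Readout: SYBR Green fluorescence, 485 nm excitation, 535 nm emission, after ~16 h lysis at 37C. Before that, Dd2-infected red cells (2.5% hematocrit) grew 72 h with compound, 29 uM top final concentration.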
# * hit, by the source's call; i = inactive; [ ] = another dose, or the depositor's remark. Potency is read from the fitted curve at half-maximal effect.
SMILES,Pf Dd2 growth
Cc1cc(=O)n(CC(=O)Nc2ccc(C)c(F)c2)c(N2CCOCC2)n1,-9%
O=C(NC1CCN(c2nc3ncccc3o2)CC1)c1ccccc1,-12%[44.1 µM]
COc1cccc(CC(=O)Nc2ccc3c(c2)CN(Cc2ccccc2Cl)C(=O)C(C)O3)c1 (centres undefined),-3%
Cc1cc(Nc2ccc(F)cc2)nc(-n2nc(C)cc2C)n1,11µM*
CCc1cc(=O)n(CC(=O)Nc2ccccc2C)c(-c2ccccc2)n1,10µM*
CCOc1ccc(N2C(=O)N(Cc3ccc(C)cc3C)c3ccccc3S2(=O)=O)cc1,10µM*
CC1CCC(NC(=O)C2(c3ccc(NS(C)(=O)=O)cc3)CCCCC2)CC1 (centres undefined),-19%
CN1CCCCCC(O)c2cc(C(=O)N3CCN(C4CCCCC4)CC3)ccc21 (centres undefined),i
COc1cc(OC)c(NC(=O)c2cn(C)c(=O)c3cc(OC)c(OC)cc23)cc1Cl,15%
O=C(Nc1cccc(-c2ccc(N3CCOCC3)nn2)c1)Nc1ccccc1Cl,-2%
CC1(C(=O)NCC2CC2)CCc2cnc(NCc3ccccc3)nc21 (centres undefined),-12%[44.1 µM]
OC[C@@H]1CNC[C@H]1C1CCN(Cc2cccc(C(F)(F)F)c2)CC1,i
COc1ccc2[nH]c3c(c2c1)CCN(C)C31CCN(C(=O)c2ccccc2F)CC1,-17%
C[C@H]1[C@@H]2[C@H]3OC(=O)[C@H](C)C3CC[C@@]2(C)CC[C@@H]1NC(=O)c1ccncc1 (some centres undefined),-26%[44.1 µM]
CCOc1ccc(CN(CCc2ccc3c(c2)OCO3)Cc2ccc(C)cc2)cc1,10µM*
N#Cc1cccc(CN2CC[C@@H]3OCC(=O)N(Cc4c[nH]c5ccccc45)[C@H]3CC2)c1,i
Cc1nnc(NC(=O)CSc2nnc3c(n2)[nH]c2ccccc23)s1,-9%
Cc1cc(CNC(=O)[C@@H]2CCC[C@@H](NC(=O)NC3(c4ccccc4)CCOCC3)CN(C)C(=O)C2)no1,-11%
O=C(NC1CCCCC1)c1ccc(CSc2nc3cccnc3n2Cc2ccc(F)cc2)cc1,20%[5.79 µM]
Cc1ccc(CN2CCC(CNC(=O)Nc3ccc(Cl)cc3)C2)cc1 (centres undefined),i
FC(F)(F)CN1C2CCC1CN(c1ncc(C(F)(F)F)cn1)C2,31%
CCOc1ccccc1NC(=O)Cn1nc2n(c1=O)CCCC2,i
COc1ccc(CN2C(=O)c3oc4ccccc4c(=O)c3C2c2ccc(O)c(OC)c2)cc1 (centres undefined),-16%
CN1CCN(c2nc3c(c(=O)[nH]2)CCN(Cc2cccnc2)CC3)CC1,38%[5.79 µM]
O=C(c1cscn1)N1CC[C@@H]2[C@@H](CCC(=O)N2CCc2ccccn2)C1,-19%
SMILES,Pf Dd2 growth
CCN(CC)c1cc(C)c2cc(NC(=O)c3ccc(F)cc3Cl)ccc2n1,i
Oc1ccccc1Nc1nc(-c2ccccc2)c2cc(Cl)ccc2n1,5µM*
COC(=O)c1cccc(-c2nc(C3CC(=O)N(c4ccc(F)cc4)C3)no2)c1 (centres undefined),3%
COCC(=O)N1CCCC(c2noc(COc3ccccc3)n2)C1 (centres undefined),i
COc1cccc(Nc2csc(CN3CCCC(C)(NC(C)=O)C3)c2)c1 (centres undefined),7.9µM*
NCc1cccc(-c2cccc(Cl)c2)c1,13µM*
CN(C)C(=O)c1nc(-c2ccc(S(C)(=O)=O)cc2)c2cnccn12,-3%
CCOc1cc(C2CC(=O)Nc3c2c(C)nn3-c2nc(C)cc(C)n2)ccc1O (centres undefined),-28%
CCC(=O)C1=C(c2cccc(OC)c2)N(C(=O)CC)n2c(nnc2C2CCCCC2)S1,2.8µM*
O=C(CS(=O)(=O)c1nc(-c2ccc(Cl)cc2)cn1-c1ccccc1)Nc1ccc(F)cc1F,-1%
CC(C)(C)OC(=O)N1CCC(c2c(C(=O)NCCN3CCC(Cc4ccccc4)CC3)cnn2-c2ccccc2)CC1,2.8µM*
O=C(NCCCc1ccccc1)C1CN(Cc2ccccc2)C(=O)N1 (centres undefined),7%[44.1 µM]
CC(=O)N1CCCC2(C1)CN(C)c1ccc(C(=O)NC(C)C)cc12 (centres undefined),17%[44.1 µM]
O=C(Nc1ccc(OC(F)(F)F)cc1)C1CCCN(S(=O)(=O)c2cccc3nonc23)C1 (centres undefined),50%
O=C(c1ccccc1F)N1CC(c2nnc(-c3ccncc3)o2)C2(CCOCC2)C1 (centres undefined),-29%
O=C1NC(=NC2CCCC2)C2(CCCN(Cc3ccccc3)C2)N1c1cc(F)cc(F)c1 (centres undefined),-22%
COc1ccc(-c2cc(N3CCCC(NC(=O)c4cccc(C(F)(F)F)c4)C3)n[nH]2)cc1 (centres undefined),1.3µM*
O=C1CCN(S(=O)(=O)c2ccc3c(c2)CCC3)CCCC(c2nc(-c3cccnc3)no2)CCN1 (centres undefined),-9%
O=C(c1cccn2c(=O)c3cc(Cl)ccc3nc12)N1CCN(c2ccccc2F)CC1,i

# Source: PubChem BioAssay
